Experimental data published in ChEMBL document CHEMBL4513216, “Probing the Open Global Health Chemical Diversity Library for Multistage-Active Starting Points for Next-Generation Antimalarials” (ACS Infect Dis, 2020).
About 8,600 (12%) of roughly 69,000 compounds showed an effect of 50% or more. Only a selection was taken, and strong results are over-represented in it overall.

Each compound was assayed on Plasmodium berghei (assay: Screen against P. berghei liver stage (PbLuc), transformed with Luciferase, at 10uM). Details: tested at 10 uM.
Format: functional, HepG2

Compound | INHIBITION [%]
O=C(c1cccc2cccnc12)N1CC[C@@]2(CCCO2)[C@@H](O)C1 | 22
Cc1ncsc1CN1CCOC(C)(C(=O)N2CCOCC2)C1 (stereo unspecified) | -3.94
CC(C)Cn1c(=O)n(CCCn2cccn2)c2cc(C(=O)O)cnc21 | -18.1
NC(=O)c1csc(N2C[C@@H](CN3CCOCC3)[C@@H](CO)C2)n1 | 20.645
Cc1nc(C2CCCN(C(C)C)C2)sc1Br (stereo unspecified) | 11.8
CCc1nc(NC2CC(=O)N(CC3CCCCC3)C2)ncc1C (stereo unspecified) | 2.97
COc1ccc(-c2noc(CN3CC(n4cc(C)cn4)C3)n2)cc1 | 89.5
CC1CN(CC(=O)NC2CCOCC2)CCN1Cc1nccn1C (stereo unspecified) | 29.305
CCOc1ccccc1C(=O)NCCc1ccoc1 | 32.4
CC(C)(C)C1CC(=O)Nc2c1cnn2Cc1ccco1 (stereo unspecified) | -21.7
CCC[C@@H]1CN(S(=O)(=O)c2ccc3[nH]c(=O)[nH]c3c2)C[C@H]1NC(C)=O | 3.73
COc1cccc(-n2nnc(C(=O)N3CCCC3)c2C)c1 | 2.26
N#Cc1c(Cl)nsc1NCc1ccc(N2CCC(CO)CC2)cc1 | 30.9
CCn1nc(C)cc1C(=O)N1C[C@@H](CN(C)C)[C@@H](CO)C1 | 38.7
c1ccc(N2CCCC2)c(NCc2ccncc2)c1 | 75.7
CCNc1ncc(C(=O)NC2CCC(n3cnnc3)CC2)cn1 (stereo unspecified) | 37.7
COC1C[C@@H]2CN(C(=O)c3cc4cccc(F)c4[nH]3)C[C@@H]2C1 (stereo partly specified) | -14.379
CN(C)C(=O)C1(c2cnccn2)CCCN1C(=O)Cc1ccsc1 (stereo unspecified) | 41
CC(C)c1noc(CN2CCN(C(=O)c3ccncc3F)CC2)n1 | -29.1
CC(C)n1cc(CN2CCCN(C(=O)C(C)n3cccn3)CC2)cn1 (stereo unspecified) | 38.5
CN(C)c1ccc(CCCNC(=O)NCC(O)c2ccsc2)cc1 (stereo unspecified) | 8.92
CN(C)c1ccc(CCCNC(=O)NCC(O)c2cccs2)cc1 (stereo unspecified) | 60.4
Cn1cccc1C1CCCN1Cc1noc(C(C)(C)C)n1 (stereo unspecified) | -40.5

Compound | INHIBITION [%]
Cc1ccc(S(=O)(=O)N2CCC(Oc3ccccn3)CC2)c(C)c1 | 78.2
CC(C)C[C@@H](C(N)=O)n1cc(-c2cncnc2)nn1 | 12.8
CNC(=O)CN1CCOCC2(C1)CN(C(=O)C(C)C)CCO2 (stereo unspecified) | -15.7
COCCN1CCCCC12CC(=O)N(c1cccc(C#N)c1)C2 (stereo unspecified) | 61.1
O=C(C1CCCc2[nH]ncc21)N1CCCC2(C1)OCCO2 (stereo unspecified) | 50.8
Nc1cc(-c2cccs2)nn(CC(=O)N2CCc3ccccc32)c1=O | 72.2
CC(C)NC(=O)N1CCN(C(=O)NC(C)C)CC2(CNC(=O)C2)C1 | -2.17
CCc1cnc(CN2CCC(N(Cc3noc(CC)n3)C(C)=O)C2)o1 (stereo unspecified) | -15.5
Cc1nn(C)c(Cl)c1C1CCCN1C(=O)CCNc1ncccn1 (stereo unspecified) | -35.7
Cc1cccc(CN2CCOCC2c2[nH]ncc2C)n1 (stereo unspecified) | 31.9
N#Cc1ccc(NC2CCN(c3ncccn3)CC2)cc1C(F)(F)F | 68.2
COc1ccc(CN2CC[C@H]3O[C@@H](C(=O)NCC4CC4)CC[C@H]32)cc1 | 53
Cc1nc(C2CCCCN2C(=O)c2ccccc2)ncc1C(=O)N(C)C (stereo unspecified) | 28.4
COCCn1cnnc1CNc1cc(C)nc2c(C)c(C)nn12 | 15.5
Cc1cc(C(F)(F)F)nn1CC(C)C(=O)NC(C)C (stereo unspecified) | 42.4
O=C([C@H]1C[C@@H]2CCN(C3CCOCC3)C[C@@H]2O1)N1CCOCC1 | -15.5
CCn1ccnc1CNc1nccc(-c2c(C)nn(C)c2C)n1 | -47.8
CC(C)CCN1CCN(C(=O)c2c[nH]c(=O)[nH]2)CC1 | -16.8
CN(C)c1ccc(C(=O)N2CCC(c3cc4ncccc4[nH]3)CC2)cc1 | 57.7
Cc1nc(Nc2ccc(Cl)cn2)sc1C(=O)NC(C)C | -86.5
COc1ccc(Cl)cc1NCCC(=O)NCCNc1cnccn1 | 14.4
CCCN(CCC)C(=O)c1cnn(C)c1C | 51.3
O=C(Cn1cc(-c2ccccc2)ncc1=O)Nc1nc(C2CC2)n[nH]1 | 33.7

Compound | INHIBITION [%]
Cc1csc(N2CCN(CC(=O)Nc3cccnc3)CC2C)n1 (stereo unspecified) | 11.9
CN(C)CC(Nc1nc(N)nc2c1CCNCC2)c1ccccc1 (stereo unspecified) | 72.7
Cn1cccc1C(=O)N1CCn2cc(CNC(=O)CC3CC3)nc2C1 | 9.67
Cc1ccc(OCCSCCn2nc3ccccn3c2=O)cc1 | 22
CCc1noc(CN(C)C(=O)c2ccnc(OC3CCC3)c2)n1 | 55.4
CO[C@H]1CN(C(=O)c2nc(-c3ccccc3)[nH]c2C)CC[C@H]1N | 5.78
O=C(Cc1cccs1)N1C[C@H]2CN(CC3CCCO3)CC[C@H]2C1 (stereo partly specified) | 30.3
CCN1CCN(C(C)CNC(=O)Nc2nnc(C(C)C)s2)CC1 (stereo unspecified) | -11.6
CC(C)n1nc(Cn2cccc2)c2c1CN(C1CCOCC1)C2 | 23.3
COc1cc(C)nc(N2CCN(C(=O)c3ccoc3C)CC2)n1 | 11.9
Cc1cccc(CN2CCC(c3nnc(-c4scnc4C)o3)CC2)c1 | 23.4
CC1CCCCN1c1nc2c(c(=O)[nH]1)CCN(Cc1ccccc1F)C2 (stereo unspecified) | 72.3
CCCNC(=O)COc1cc(C)c2c(C)nn(-c3ccccc3)c2n1 | 31.3
O=C(O)c1ccnc(-c2ccnc(NCCc3nc4c(s3)CCC4)n2)c1 | 30.9
CNC(=O)[C@@H]1C[C@@H](NC(=O)Cc2nonc2C)CN1Cc1sccc1C | 51.5
O=C(Cn1ccnc1)N1C[C@@H]2CC[C@H](Oc3cccc(F)c3)[C@@H]2C1 | 1.5
Cc1ccc(CN2CCN(Cc3cc(C)n[nH]3)CC2CCO)cc1 (stereo unspecified) | -0.529
Cc1cc(CNC(=O)CCc2c(C)nc3cc(O)nn3c2C)no1 | 15.5
CS(=O)(=O)N1CCOCC2(CCN(Cc3ccc[nH]3)CC2)C1 | 57.1
Cn1cc(C(=O)N2CC[C@@H]3[C@@H]2CCN3Cc2cccc(F)c2)cn1 | 43.2
CCOCCN1CCC=C(C2c3nc[nH]c3CCN2C(C)=O)C1 (stereo unspecified) | 36.6
Cc1nn(CC(C)C)c(N(C)C)c1CNCc1cc2ccccc2[nH]1 | 67.3
COCCN(C)C[C@@H]1CN(C(=O)c2ccc(=O)n(C)c2)C[C@@H]1CO | 57.2

Compound | INHIBITION [%]
c1cnn(C2CN(c3ncnc4[nH]ccc34)C2)c1 | -4.73
Cc1ccc(N2CCCN(C(=O)c3cn(C)c4ccccc34)CC2)nn1 | 87.2
COc1ccc(-c2cc(N)on2)cc1 | -3.34
CN(C)c1cc(C(=O)NCc2cccnc2-n2cncn2)ccn1 | 83.7
COc1ccc(CN2CCc3[nH]nc(C(=O)N(C)C)c3C2)cc1 | 21.1
Cn1ccnc1C(=O)NC[C@@H]1OC[C@H]2CN(CC3CC3)CC[C@H]21 | 20.4
Cc1ncc(C(=O)N2CCOC(C(=O)N3CCCCCC3)C2)c(C)n1 (stereo unspecified) | 35.1
c1coc(CN2CCO[C@@]3(CCC[C@@H]3COCc3nccs3)C2)c1 | 53.2
CNC(=O)C1CN(C(=O)Cc2ccc(OC)cc2)Cc2cn(C)nc21 (stereo unspecified) | -6.51
COC1(CNC(=O)c2cccc(C#N)c2)CCSC1 (stereo unspecified) | 8.7
CN1C[C@@H](O)[C@]2(CCN(C(=O)c3ccccc3)C2)S1(=O)=O | 8.61
OCCOCc1n[nH]c2c1CN(Cc1ccccn1)C2 | 35.8
O[C@@]1(CNCC2(Cn3cccn3)CC2)CCCN2CCCC[C@@H]21 | 1.56
Cc1cc2nc(CN(C)c3ccccc3)cc(=O)n2o1 | 12.9
O=C(C1CCC1)N1C[C@H]2CC[C@@H](C1)N(S(=O)(=O)c1ccccc1)C2 | -49.3
CCn1ncc2[nH]c(-c3cc4c(cc3OC)OCO4)nc21 | -7.2
O[C@@H]1Cc2ccccc2[C@@H]1Nc1ncccc1F | 18
Cc1ccc(C2NC(=O)c3cc(C(C)C)sc3N2)cc1 (stereo unspecified) | -4.92
Cc1nn(C)cc1CN(C)C(=O)c1cnccn1 | 8.7
CC(C)NC(=O)c1ccn(COc2c(Cl)cccc2Cl)n1 | 35
O=C1[C@@H]2CC[C@@H](CN(c3ncnc4ccsc34)C2)N1CC1CC1 | 78.9
Cc1nn(-c2ccccc2)c2c1c(C(F)F)cc(=O)n2CC(=O)O | 36.35
CC(C)NC(=O)N1C[C@@H](F)[C@@H](OCc2nc3ccccc3o2)C1 | 58.5

Compound | INHIBITION [%]
Cc1ccc(C(=O)CN(C2=NCCCCC2)c2ccccc2)cc1 | 44.1
CNC(=O)C1(c2cnccn2)CCCN1C(=O)c1ncccc1C (stereo unspecified) | 19.6
CN1CCN(C(=O)c2nc3c(o2)CN(C(=O)c2cccnc2)C3)CC1 | 50.1
Cc1nn(C)c(C)c1-c1cnc(CC2CCNCC2)cn1 | 21.1
Cc1cc(NCc2csc(C)n2)no1 | 29.4
CC(=O)N1CCC(NC(=O)c2cc(Cl)ccc2-n2cnnn2)CC1 | 37.7
CCCn1nccc1-c1nccnc1CC1CCN(C(C)=O)CC1 | 19.3
COc1ccc(CN2C[C@@H]3OCCN(CCN(C)C)[C@@H]3C2)cc1 | 26.4
Cc1nccn1CCN(C)C(=O)C1CCN(C(=O)C2CCCC2)CC1 | 48.9
c1ccc(OCCNc2ncnc3sc4c(c23)CCNC4)cc1 | 92.1
Cn1cccc1C(=O)NC[C@H]1C[C@@H]2CN(C(=O)c3ccco3)C[C@@H]2O1 | 7.7
Cc1nc(CN(C)C2CCN(Cc3ccc4c(c3)CCC4)C2)no1 (stereo unspecified) | 31.3
O=C([C@@H]1C[C@H]2[C@H](CCN2Cc2nccs2)O1)N1CCOCC1 | -1.53
COc1ccc(C(=O)NC2CC2)c(OC2CCN(CC3CC3)CC2)c1 | 26.7
O=C(CCc1ccc(-n2cnnn2)cc1)Nc1nncs1 | 40.6
Cc1nc(CN2CCCC(c3cnccn3)C2)cs1 (stereo unspecified) | 17.8
CN(C)C(=O)C1CN(c2ncccn2)CCN1C (stereo unspecified) | 25.8
CSc1nc2ccsc2c(=O)n1CC(=O)NC1CCCC1 | -58.7
CC(=O)N1CCCC1c1ccc(C(=O)N2CCOCC2)s1 (stereo unspecified) | 21.7
